Experimental data: article PMC4336329 (PLoS ONE, 2015)
Out of some 310,000 compounds screened, about 14,000 (4.5%) showed an effect of 50% or more. The effect is printed as a negative number. Only a selection was taken, and strong results are over-represented in it overall.

biological target: human ether-à-go-go-related gene (hERG) potassium channel (human, UniProt Q12809); experiment: primary screen, population patch clamp on CHO cells stably expressing hERG; higher = less effect of the substance
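Further: peak tail current of the secondary pulse compared with the same well before compound.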

Sequence of human ether-à-go-go-related gene (hERG) potassium channel (Q12809 whole entry, looked up): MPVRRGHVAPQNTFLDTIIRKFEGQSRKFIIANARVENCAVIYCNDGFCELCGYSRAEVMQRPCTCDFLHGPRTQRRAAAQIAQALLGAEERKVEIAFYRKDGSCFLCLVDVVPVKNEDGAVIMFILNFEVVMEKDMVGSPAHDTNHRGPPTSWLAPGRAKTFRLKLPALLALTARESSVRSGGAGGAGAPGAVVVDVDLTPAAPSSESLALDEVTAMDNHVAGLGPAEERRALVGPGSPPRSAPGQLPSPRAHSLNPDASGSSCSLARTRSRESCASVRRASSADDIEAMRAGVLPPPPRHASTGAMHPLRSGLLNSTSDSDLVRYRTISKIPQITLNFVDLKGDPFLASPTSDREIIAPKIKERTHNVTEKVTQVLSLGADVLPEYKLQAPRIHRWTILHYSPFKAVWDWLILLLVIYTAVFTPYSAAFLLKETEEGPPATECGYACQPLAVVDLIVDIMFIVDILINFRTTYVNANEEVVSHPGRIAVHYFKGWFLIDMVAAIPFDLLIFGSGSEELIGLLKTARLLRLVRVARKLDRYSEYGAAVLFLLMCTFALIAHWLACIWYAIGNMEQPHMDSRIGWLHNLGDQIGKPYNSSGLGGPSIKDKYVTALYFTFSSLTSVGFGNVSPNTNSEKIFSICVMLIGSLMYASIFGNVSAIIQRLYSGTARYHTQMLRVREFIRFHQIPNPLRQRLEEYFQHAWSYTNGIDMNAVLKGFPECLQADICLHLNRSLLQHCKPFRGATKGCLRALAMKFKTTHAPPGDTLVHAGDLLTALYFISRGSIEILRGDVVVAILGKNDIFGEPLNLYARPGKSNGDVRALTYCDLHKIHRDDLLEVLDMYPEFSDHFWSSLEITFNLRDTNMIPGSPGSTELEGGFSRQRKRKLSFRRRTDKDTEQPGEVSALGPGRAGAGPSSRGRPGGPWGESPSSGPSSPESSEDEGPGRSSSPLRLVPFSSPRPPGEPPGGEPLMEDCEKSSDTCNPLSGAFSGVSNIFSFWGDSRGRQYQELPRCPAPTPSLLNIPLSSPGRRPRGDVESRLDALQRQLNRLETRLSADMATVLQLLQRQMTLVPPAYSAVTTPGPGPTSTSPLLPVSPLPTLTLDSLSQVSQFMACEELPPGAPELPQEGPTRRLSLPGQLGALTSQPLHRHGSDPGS

In order of rising “hERG current change (%, negative = inhibition) at 10uM” value:
1. Cn1c(N)c(C(=O)COC(=O)CCC2CCCCC2)c(=O)n(C)c1=O  -73.6%
2. COc1ccc(CNC(=O)CN(Cc2ccc(Cl)cc2)C(=O)c2csnn2)cc1  -71.7%
3. COc1ccc(CNC(=O)CN(Cc2ccc(F)cc2)C(=O)c2csnn2)cc1  -70.4%
4. Nc1nc(CN2CCN(Cc3ccccc3)CC2)nc(Nc2ccccc2)n1  -66.2%
5. COc1ccc(N2CCN(C(=O)c3ccccc3Br)CC2)c([N+](=O)[O-])c1  -65.5%
6. Cn1c(N)c(C(=O)COC(=O)CC2CC3CCC2C3)c(=O)n(C)c1=O (stereo not shown)  -64.4%
7. Nc1nc(CN2CCCCCC2)nc(Nc2ccccc2)n1  -61.4%
8. COc1ccc(CN(CC(=O)NCc2ccc(F)cc2)C(=O)c2csnn2)cc1  -58.5%
9. COc1ccc(CNC(=O)CN(Cc2ccc(OC)cc2)C(=O)c2csnn2)cc1  -57.5%
10. Cn1nc(C(=O)NNC(=O)CCc2ccccc2Cl)c2ccccc2c1=O  -53.9%
11. COc1ccc(N2CCN(C(=O)c3ccccc3F)CC2)c([N+](=O)[O-])c1  -51.3%
12. CCc1noc(C)c1C(=O)NNC(=O)c1nn(C)c(=O)c2ccccc12  -50.2%
13. Cn1c(N)c(C(=O)COC(=O)CCC2CCCC2)c(=O)n(C)c1=O  -43.3%
14. COc1ccc(CNC(=O)CN(Cc2ccc(C)cc2)C(=O)c2csnn2)cc1  -36.1%
15. COc1ccccc1CN(CC(=O)NCc1ccc(F)cc1)C(=O)c1csnn1  -35.3%
16. Cc1ccc(OCCC(=O)NNC(=O)c2nn(C)c(=O)c3ccccc23)cc1  -33.1%
17. COc1ccc(CNC(=O)CN(Cc2ccccc2F)C(=O)c2csnn2)cc1  -32.7%
18. COc1ccc(CNC(=O)CN(Cc2ccccc2)C(=O)c2csnn2)cc1  -32.3%
19. COc1ccc(CNC(=O)CN(Cc2ccccc2OC)C(=O)c2csnn2)cc1  -29%
20. COc1ccc(CN(CC(=O)NCc2ccccc2)C(=O)c2csnn2)cc1  -26.6%
21. COc1ccc(Cl)cc1C(=O)Nc1ccncc1  -26.2%
22. COc1ccc(NC(=O)c2sc3ncnc(N4CCN(c5ccccn5)CC4)c3c2C)cc1Cl  -23%
23. Cn1c(N)c(C(=O)COC(=O)C23CC4CC(CC(C4)C2)C3)c(=O)n(C)c1=O  -22.6%
24. Cn1c(N)c(C(=O)COC(=O)C2CCCC2)c(=O)n(C)c1=O  -20.6%
25. Nc1nc(CN2CCN(C(c3ccccc3)c3ccccc3)CC2)nc(Nc2ccccc2)n1  -18.4%
26. C=CCN(CC(=O)NCc1ccc(OC)cc1)C(=O)c1csnn1  -16.7%
27. O=C(Nc1ccc(-n2ccnc2P(=O)(O)c2ccccc2)cc1)c1ccccc1Br  -14.9%
28. CCOc1ccc(OCCC(=O)NNC(=O)c2nn(C)c(=O)c3ccccc23)cc1  -13.1%
29. COc1cc(OC)cc(C(=O)N2CCN(c3ccccc3F)CC2)c1  -11.6%
30. O=C(c1ccccc1Br)N1CCN(c2ccc([N+](=O)[O-])c(N3CCOCC3)c2)CC1  -11.5%
31. Cn1c(N)c(C(=O)COC(=O)C2CCCCC2)c(=O)n(C)c1=O  -11.2%
32. Cc1ccc(N2CCN(C(=O)c3ccccc3F)CC2)c(C)c1  -8.81%
33. COc1ccc(NC(=O)CSc2c(C)n[nH]c2C)cc1  -7.52%
34. O=C(NC(Nc1nc2ccc([N+](=O)[O-])cc2s1)(C(F)(F)F)C(F)(F)F)c1ccccc1  -6.48%
35. CCOC(=O)c1snc(C(=O)NC2CCCCC2)c1N  -6.13%
36. COc1ccc(CNC(=O)CN(C(=O)c2csnn2)c2ccc(F)cc2)cc1  -5.15%
37. c1ccc(Nc2nc(N3CCCCC3)nc(N3CCCCC3)n2)cc1  -4.68%
38. CCOC(=O)N1CCN(C(=O)C(CC(C)C)NS(=O)(=O)c2ccc(C)cc2)CC1 (stereo not shown)  -4.14%
39. Cc1ccccc1OC(C)C(=O)NC1CCCC1 (stereo not shown)  -2.63%
40. CCCc1nnc(NC(=O)c2c(O)c3cccc4c3n(c2=O)CCC4)s1  -2.48%
41. CCc1noc(C)c1C(=O)NNC(=O)c1ccccc1  -1.03%
42. COC(CNC(=O)c1ccc2c(c1)nc(C)n2-c1cccc(C)c1)OC  0.933%
43. S=C(NCCCN1CCOCC1)NC1CCCC1  8.32%
44. Cc1occc1C(=O)NNC(=O)c1nn(C)c(=O)c2ccccc12  8.46%
45. O=C(NN=C1C2CC3CC1CC(Cl)(C3)C2)c1cccs1  8.54%
46. Cc1cc(=O)oc2cc(OCc3cc4c(cc3Cl)OCO4)ccc12  8.74%
47. COC(=O)C1C2c3ccccc3OC1(C)N=c1s/c(=C/c3cn(C)nc3C)c(=O)n12 (stereo not shown)  11.2%
48. CCC(CC)NC(=O)COC(=O)c1ccc(OCC(=O)Nc2ccccc2OC)c(OC)c1  11.4%
49. c1ccc(Nc2nc(N3CCCC3)nc(N3CCCC3)n2)cc1  13.1%
50. NNC(=O)CNc1cccc(Cl)c1  15.4%
51. CC1CCC(C(=O)c2c(O)c3ccccc3oc2=O)CC1 (stereo not shown)  15.9%
52. COc1ccc(-c2nc(S(=O)(=O)c3ccc(C)cc3)c(N3CCCC3)o2)cc1  17.2%
53. O=c1[nH]c(/C=C\c2ccccc2F)nc(O)c1[N+](=O)[O-]  17.5%
54. CC(=O)c1ccc(NC(=O)C2C3CCC(C3)C2C(=O)O)cc1 (stereo not shown)  17.8%
55. COCCCNC(=O)Cn1nc(-c2ccccc2OC)ccc1=O  18%
56. COc1cc(C(=O)N2CCN(c3ccccc3OC)CC2)c([N+](=O)[O-])cc1OC  18.5%
57. Nc1nc(CCl)nc(Nc2ccccc2)n1  20.7%
58. COc1ccc(-c2nc(NC(C)=O)sc2-c2ccccc2)cc1  34.7%
